Substitutions are numbered along the chain they refer to.

The text below walks through data of paper PMC11006913.

What all share (experiment): PBM; 200 nM protein, PBS
What all share (settings): dsDNA, one strand shown

The target in experiment [1] is HOXA4 (Homo sapiens, UniProt Q00056 201-287, W262R).
Experiment [2] deals with HOXB6 (Homo sapiens, UniProt P17509 132-218, K202E).
For experiment [3], the target named is HOXA4 (Homo sapiens, UniProt Q00056 201-287, R217L).
The target of experiment [4] is ALX1 (Homo sapiens, UniProt Q15699 118-204, L144V).
The target of experiment [5] is ALX3 (Homo sapiens, UniProt O95076 139-225, N203Q).
For experiment [6], the target named is ALX1 (Homo sapiens, UniProt Q15699 118-204, L144R).
Experiment [7] addresses HOXA4 (Homo sapiens, UniProt Q00056 201-287).
For experiment [8], the target named is ALX3 (Homo sapiens, UniProt O95076 139-225).
In experiment [9] the target is ALX3 (Homo sapiens, UniProt O95076 139-225, L168Q).
For experiment [10], the target named is ALX3 (Homo sapiens, UniProt O95076 139-225, L168V).
Experiment [11] addresses NKX3-2 (Homo sapiens, UniProt P78367 192-278, P234S).
Experiment [12] concerns the target ALX1 (Homo sapiens, UniProt Q15699 118-204).
For experiment [13], the target named is HOXA4 (Homo sapiens, UniProt Q00056 201-287, W262F).
Experiment [14] deals with ALX3 (Homo sapiens, UniProt O95076 139-225, N203S).
The target of experiment [15] is HOXB6 (Homo sapiens, UniProt P17509 132-218).
The target of experiment [16] is NKX3-2 (Homo sapiens, UniProt P78367 192-278).
Experiment [17] has as its target HOXC9 (Homo sapiens, UniProt P31274 178-260, K195R).
Experiment [18] has as its target HOXC9 (Homo sapiens, UniProt P31274 178-260).
In experiment [19] the target is HOXC9 (Homo sapiens, UniProt P31274 178-260, R193K).
Experiment [20] has as its target HOXC9 (Homo sapiens, UniProt P31274 178-260, R222W).
Experiment [21] has as its target T1, SIX6 (Homo sapiens, UniProt O95475 114-200, L167I).
T1 sequence: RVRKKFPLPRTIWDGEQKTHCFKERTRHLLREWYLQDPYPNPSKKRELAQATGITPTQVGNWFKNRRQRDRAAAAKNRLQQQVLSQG

In experiment [22] the target is T2, SIX6 (Homo sapiens, UniProt O95475 114-200, T139Q).
T2 sequence: T1 sequence with T26Q, I54L

Experiment [23] concerns the target ALX4 (Homo sapiens, UniProt Q9H161 200-286).
Experiment [24] addresses ALX4 (Homo sapiens, UniProt Q9H161 200-286, Q225E).

Sequence of HOXA4 (Homo sapiens, UniProt Q00056 201-287, R217L) (Q00056 201-287 R217L): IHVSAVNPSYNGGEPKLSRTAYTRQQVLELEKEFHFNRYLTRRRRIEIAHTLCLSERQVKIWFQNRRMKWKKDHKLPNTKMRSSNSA
Sequence of HOXA4 (Homo sapiens, UniProt Q00056 201-287, W262R) (Q00056 201-287 W262R): as the sequence (Q00056 201-287 R217L) above, with L17R, W62R counted along it
Sequence of HOXA4 (Homo sapiens, UniProt Q00056 201-287) (Q00056 201-287): as the sequence (Q00056 201-287 R217L) above, with L17R counted along it
Sequence of HOXA4 (Homo sapiens, UniProt Q00056 201-287, W262F) (Q00056 201-287 W262F): as the sequence (Q00056 201-287 R217L) above, with L17R, W62F counted along it
Sequence of HOXC9 (Homo sapiens, UniProt P31274 178-260, R193K) (P31274 178-260 R193K): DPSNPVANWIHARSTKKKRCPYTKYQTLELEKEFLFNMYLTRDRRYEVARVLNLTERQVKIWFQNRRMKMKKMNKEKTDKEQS
Sequence of ALX3 (Homo sapiens, UniProt O95076 139-225) (O95076 139-225): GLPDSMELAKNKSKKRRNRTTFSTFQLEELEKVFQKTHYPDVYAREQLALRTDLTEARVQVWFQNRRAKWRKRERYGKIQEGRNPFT
Sequence of ALX3 (Homo sapiens, UniProt O95076 139-225, N203Q) (O95076 139-225 N203Q): as the sequence (O95076 139-225) above, with N65Q counted along it
Sequence of ALX3 (Homo sapiens, UniProt O95076 139-225, N203S) (O95076 139-225 N203S): as the sequence (O95076 139-225) above, with N65S counted along it
Sequence of HOXC9 (Homo sapiens, UniProt P31274 178-260) (P31274 178-260): as the sequence (P31274 178-260 R193K) above, with K16R counted along it
Sequence of ALX3 (Homo sapiens, UniProt O95076 139-225, L168V) (O95076 139-225 L168V): as the sequence (O95076 139-225) above, with L30V counted along it
Sequence of HOXC9 (Homo sapiens, UniProt P31274 178-260, R222W) (P31274 178-260 R222W): as the sequence (P31274 178-260 R193K) above, with K16R, R45W counted along it
Sequence of HOXC9 (Homo sapiens, UniProt P31274 178-260, K195R) (P31274 178-260 K195R): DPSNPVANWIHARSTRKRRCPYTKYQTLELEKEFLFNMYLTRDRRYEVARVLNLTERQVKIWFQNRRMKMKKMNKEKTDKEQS
Sequence of ALX3 (Homo sapiens, UniProt O95076 139-225, L168Q) (O95076 139-225 L168Q): as the sequence (O95076 139-225) above, with L30Q counted along it
Sequence of NKX3-2 (Homo sapiens, UniProt P78367 192-278, P234S) (P78367 192-278 P234S): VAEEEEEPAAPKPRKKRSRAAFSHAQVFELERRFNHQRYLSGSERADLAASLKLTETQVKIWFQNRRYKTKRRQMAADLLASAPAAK
Sequence of NKX3-2 (Homo sapiens, UniProt P78367 192-278) (P78367 192-278): as the sequence (P78367 192-278 P234S) above, with S43P counted along it
Sequence of ALX1 (Homo sapiens, UniProt Q15699 118-204, L144R) (Q15699 118-204 L144R): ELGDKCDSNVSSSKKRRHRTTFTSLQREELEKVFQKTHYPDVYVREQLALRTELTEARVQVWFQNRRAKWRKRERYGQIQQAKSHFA
Sequence of ALX4 (Homo sapiens, UniProt Q9H161 200-286) (Q9H161 200-286): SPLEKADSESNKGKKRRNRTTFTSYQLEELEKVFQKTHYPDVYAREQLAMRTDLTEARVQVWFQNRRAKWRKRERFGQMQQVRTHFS
Sequence of ALX1 (Homo sapiens, UniProt Q15699 118-204) (Q15699 118-204): as the sequence (Q15699 118-204 L144R) above, with R27L counted along it
Sequence of ALX1 (Homo sapiens, UniProt Q15699 118-204, L144V) (Q15699 118-204 L144V): as the sequence (Q15699 118-204 L144R) above, with R27V counted along it
Sequence of HOXB6 (Homo sapiens, UniProt P17509 132-218) (P17509 132-218): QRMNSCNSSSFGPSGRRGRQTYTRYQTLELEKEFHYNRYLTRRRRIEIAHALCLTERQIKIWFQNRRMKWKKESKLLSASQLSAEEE
Sequence of ALX4 (Homo sapiens, UniProt Q9H161 200-286, Q225E) (Q9H161 200-286 Q225E): as the sequence (Q9H161 200-286) above, with Q26E counted along it
Sequence of HOXB6 (Homo sapiens, UniProt P17509 132-218, K202E) (P17509 132-218 K202E): as the sequence (P17509 132-218) above, with K71E counted along it

Take CAGCCTCC: the binding signal with HOXA4 [1] was 9.65 upbm affinity estimate (log intensity, higher = more binding, comparable within an allelic series); with HOXB6 [2] it was 8.86 upbm affinity estimate (log intensity, higher = more binding, comparable within an allelic series); in the experiment with HOXA4 [3], 9.73 upbm affinity estimate (log intensity, higher = more binding, comparable within an allelic series); with ALX1 [4], 6.61 upbm affinity estimate (log intensity, higher = more binding, comparable within an allelic series); in the experiment with ALX3 [5], 7.63 upbm affinity estimate (log intensity, higher = more binding, comparable within an allelic series); in the experiment with ALX1 [6], 6.48 upbm affinity estimate (log intensity, higher = more binding, comparable within an allelic series). Further, the binding signal was 9.62 upbm affinity estimate (log intensity, higher = more binding, comparable within an allelic series) with HOXA4 [7]; 7.74 upbm affinity estimate (log intensity, higher = more binding, comparable within an allelic series) with ALX3 [8]; 7.64 upbm affinity estimate (log intensity, higher = more binding, comparable within an allelic series) in the experiment with ALX3 [9]; 7.62 upbm affinity estimate (log intensity, higher = more binding, comparable within an allelic series) with ALX3 [10]; 10.7 upbm affinity estimate (log intensity, higher = more binding, comparable within an allelic series) in the experiment with NKX3-2 [11]; 6.39 upbm affinity estimate (log intensity, higher = more binding, comparable within an allelic series) in the experiment with ALX1 [12]. The binding signal is 9.71 upbm affinity estimate (log intensity, higher = more binding, comparable within an allelic series) with HOXA4 [13]; 7.61 upbm affinity estimate (log intensity, higher = more binding, comparable within an allelic series) with ALX3 [14]; 8.88 upbm affinity estimate (log intensity, higher = more binding, comparable within an allelic series) with HOXB6 [15]; 10.7 upbm affinity estimate (log intensity, higher = more binding, comparable within an allelic series) with NKX3-2 [16].

Take CCCGAGGG: the binding signal with HOXA4 [1] is 9.81 upbm affinity estimate (log intensity, higher = more binding, comparable within an allelic series); with HOXC9 [17] it was 9.47 upbm affinity estimate (log intensity, higher = more binding, comparable within an allelic series); with HOXA4 [3], 9.62 upbm affinity estimate (log intensity, higher = more binding, comparable within an allelic series); with HOXC9 [18], 9.55 upbm affinity estimate (log intensity, higher = more binding, comparable within an allelic series); in the experiment with HOXC9 [19], 9.54 upbm affinity estimate (log intensity, higher = more binding, comparable within an allelic series); in the experiment with HOXA4 [7] it was 9.66 upbm affinity estimate (log intensity, higher = more binding, comparable within an allelic series). Besides, the binding signal in the experiment with HOXC9 [20] was 9.61 upbm affinity estimate (log intensity, higher = more binding, comparable within an allelic series); in the experiment with HOXA4 [13] it was 9.77 upbm affinity estimate (log intensity, higher = more binding, comparable within an allelic series).

As to AGTGATCC, the binding signal with SIX6 [21] is 11.1 upbm affinity estimate (log intensity, higher = more binding, comparable within an allelic series); in the experiment with SIX6 [22], 11.2 upbm affinity estimate (log intensity, higher = more binding, comparable within an allelic series).

As for GCGGACCC, the binding signal is 9.75 upbm affinity estimate (log intensity, higher = more binding, comparable within an allelic series) with HOXA4 [1]; 8.35 upbm affinity estimate (log intensity, higher = more binding, comparable within an allelic series) with ALX4 [23]; 8.27 upbm affinity estimate (log intensity, higher = more binding, comparable within an allelic series) with ALX4 [24]; 9.74 upbm affinity estimate (log intensity, higher = more binding, comparable within an allelic series) with HOXA4 [3]; 9.79 upbm affinity estimate (log intensity, higher = more binding, comparable within an allelic series) in the experiment with HOXA4 [7]; 9.89 upbm affinity estimate (log intensity, higher = more binding, comparable within an allelic series) with HOXA4 [13].

For AGCCACGG, the binding signal with HOXA4 [1] is 9.87 upbm affinity estimate (log intensity, higher = more binding, comparable within an allelic series); in the experiment with HOXC9 [17], 9.64 upbm affinity estimate (log intensity, higher = more binding, comparable within an allelic series); with HOXA4 [3], 9.72 upbm affinity estimate (log intensity, higher = more binding, comparable within an allelic series); with HOXC9 [18] it was 9.71 upbm affinity estimate (log intensity, higher = more binding, comparable within an allelic series); with ALX3 [5], 7.72 upbm affinity estimate (log intensity, higher = more binding, comparable within an allelic series); in the experiment with HOXC9 [19], 9.61 upbm affinity estimate (log intensity, higher = more binding, comparable within an allelic series). In addition, the binding signal is 9.87 upbm affinity estimate (log intensity, higher = more binding, comparable within an allelic series) in the experiment with HOXA4 [7]; 7.83 upbm affinity estimate (log intensity, higher = more binding, comparable within an allelic series) with ALX3 [8]; 7.8 upbm affinity estimate (log intensity, higher = more binding, comparable within an allelic series) with ALX3 [9]; 9.71 upbm affinity estimate (log intensity, higher = more binding, comparable within an allelic series) with HOXC9 [20]; 7.72 upbm affinity estimate (log intensity, higher = more binding, comparable within an allelic series) in the experiment with ALX3 [10]; 9.91 upbm affinity estimate (log intensity, higher = more binding, comparable within an allelic series) with HOXA4 [13]. For the same sequence, the binding signal with ALX3 [14] is 7.74 upbm affinity estimate (log intensity, higher = more binding, comparable within an allelic series).
